Laboratory results as given in ChEMBL document CHEMBL5598561, “ASAP - In vitro binding kinetics” (2024).

Target: Nonstructural protein 3 (Zika virus) (UniProt A0A024AXB9)
Sequence (A0A024AXB9 as listed by the source): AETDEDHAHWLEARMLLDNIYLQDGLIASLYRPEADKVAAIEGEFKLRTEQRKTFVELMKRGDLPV

SMILES: O=C1CCN(c2cc(Cl)cc(C(=O)Nc3ccc4c(c3)CNC4)c2)C(=O)N1
- pKD (PRVABC59, Concentration 10.0 uM, Immobilization level 10000.0 pg/mm2, Rmax 25.0 pg/mm2, ka 256015.917 M-1s-1, kd 2.294 1/s): 5.05
- pKD (PRVABC59, Concentration 10.0 uM, Immobilization level 12000.0 pg/mm2, Rmax 56.0 pg/mm2, ka 218751.029 M-1s-1, kd 1.634 1/s): 5.13
- pKD (PRVABC59, Concentration 10.0 uM, Immobilization level 13000.0 pg/mm2, Rmax 29.0 pg/mm2, ka 336624.127 M-1s-1, kd 1.776 1/s): 5.28

SMILES: N#Cc1cc(C(=O)Nc2ccc3c(c2)CNC3)cc(C(F)(F)F)c1
- pKD (PRVABC59, Concentration 1.0 uM, Immobilization level 3900.0 pg/mm2, Rmax 43.0 pg/mm2, ka 266866.495 M-1s-1, kd 1.179 1/s): 5.36
- pKD (PRVABC59, Concentration 10.0 uM, Immobilization level 4900.0 pg/mm2, Rmax 32.0 pg/mm2, ka 534169.763 M-1s-1, kd 0.781 1/s): 5.84
- pKD (PRVABC59, Concentration 10.0 uM, Immobilization level 5500.0 pg/mm2, Rmax 33.0 pg/mm2, ka 604018.636 M-1s-1, kd 0.866 1/s): 5.84
- pKD (PRVABC59, Concentration 10.0 uM, Immobilization level 10000.0 pg/mm2, Rmax 37.0 pg/mm2, ka 362843.113 M-1s-1, kd 0.996 1/s): 5.56
- pKD (PRVABC59, Concentration 10.0 uM, Immobilization level 12000.0 pg/mm2, Rmax 65.0 pg/mm2, ka 232125.016 M-1s-1, kd 0.861 1/s): 5.43
- pKD (PRVABC59, Concentration 10.0 uM, Immobilization level 13000.0 pg/mm2, Rmax 45.0 pg/mm2, ka 383567.228 M-1s-1, kd 0.798 1/s): 5.68

SMILES: O=C1NCc2c1cccc2C(=O)Nc1ccc2c(c1)CNC2
- pKD (PRVABC59, Concentration 10.0 uM, Immobilization level 3900.0 pg/mm2, Rmax 18.0 pg/mm2, ka 393715.885 M-1s-1, kd 4.071 1/s): 4.99
- pKD (PRVABC59, Concentration 10.0 uM, Immobilization level 4900.0 pg/mm2, Rmax 15.0 pg/mm2, ka 235814.335 M-1s-1, kd 2.807 1/s): 4.92
- pKD (PRVABC59, Concentration 10.0 uM, Immobilization level 5500.0 pg/mm2, Rmax 18.0 pg/mm2, ka 357121.96 M-1s-1, kd 4.231 1/s): 4.93
- pKD (PRVABC59, Concentration 10.0 uM, Immobilization level 12000.0 pg/mm2, ka 172299.161 M-1s-1, kd 1.476 1/s): 5.07
- pKD (PRVABC59, Concentration 10.0 uM, Immobilization level 13000.0 pg/mm2, Rmax 19.0 pg/mm2, ka 18937.32 M-1s-1, kd 1.323 1/s): 4.16

SMILES: NCc1ccc(NC(=O)c2cc(Cl)cc3[nH]ncc23)cc1F
- pKD (PRVABC59, Concentration 10.0 uM, Immobilization level 3900.0 pg/mm2, Rmax 23.0 pg/mm2, ka 241912.451 M-1s-1, kd 2.753 1/s): 4.94
- pKD (PRVABC59, Concentration 10.0 uM, Immobilization level 4900.0 pg/mm2, Rmax 19.0 pg/mm2, ka 418363.843 M-1s-1, kd 3.02 1/s): 5.14
- pKD (PRVABC59, Concentration 10.0 uM, Immobilization level 5500.0 pg/mm2, Rmax 22.0 pg/mm2, ka 268076.557 M-1s-1, kd 2.711 1/s): 5
- pKD (PRVABC59, Concentration 10.0 uM, Immobilization level 12000.0 pg/mm2, Rmax 15.0 pg/mm2, ka 138303.314 M-1s-1, kd 1.565 1/s): 4.95
- pKD (PRVABC59, Concentration 10.0 uM, Immobilization level 13000.0 pg/mm2, Rmax 64.0 pg/mm2, ka 32485.569 M-1s-1, kd 2.272 1/s): 4.16

SMILES: N[C@H]1CCCc2ccc(NC(=O)c3cc(Cl)cc4[nH]ncc34)cc21
- pKD (PRVABC59, Concentration 10.0 uM, Immobilization level 3900.0 pg/mm2, Rmax 27.0 pg/mm2, ka 296746.451 M-1s-1, kd 1.513 1/s): 5.29
- pKD (PRVABC59, Concentration 10.0 uM, Immobilization level 4900.0 pg/mm2, Rmax 56.0 pg/mm2, ka 115778.511 M-1s-1, kd 1.284 1/s): 4.96
- pKD (PRVABC59, Concentration 10.0 uM, Immobilization level 5500.0 pg/mm2, Rmax 46.0 pg/mm2, ka 170057.868 M-1s-1, kd 1.305 1/s): 5.12
- pKD (PRVABC59, Concentration 10.0 uM, Immobilization level 10000.0 pg/mm2, Rmax 44.0 pg/mm2, ka 295859.47 M-1s-1, kd 1.578 1/s): 5.27
- pKD (PRVABC59, Concentration 10.0 uM, Immobilization level 12000.0 pg/mm2, Rmax 41.0 pg/mm2, ka 173417.805 M-1s-1, kd 0.975 1/s): 5.25
- pKD (PRVABC59, Concentration 10.0 uM, Immobilization level 13000.0 pg/mm2, Rmax 62.0 pg/mm2, ka 213953.785 M-1s-1, kd 1.191 1/s): 5.25

SMILES: O=C(Nc1ccc2c(c1)CCNCC2)c1cc(Cl)cc2[nH]ncc12
- pKD (PRVABC59, Concentration 10.0 uM, Immobilization level 3900.0 pg/mm2, Rmax 28.0 pg/mm2, ka 176787.489 M-1s-1, kd 0.385 1/s): 5.66
- pKD (PRVABC59, Concentration 10.0 uM, Immobilization level 4900.0 pg/mm2, Rmax 58.0 pg/mm2, ka 81779.894 M-1s-1, kd 0.366 1/s): 5.35
- pKD (PRVABC59, Concentration 10.0 uM, Immobilization level 5500.0 pg/mm2, Rmax 55.0 pg/mm2, ka 98394.506 M-1s-1, kd 0.363 1/s): 5.43
- pKD (PRVABC59, Concentration 10.0 uM, Immobilization level 10000.0 pg/mm2, Rmax 51.0 pg/mm2, ka 117713.558 M-1s-1, kd 0.472 1/s): 5.4
- pKD (PRVABC59, Concentration 10.0 uM, Immobilization level 12000.0 pg/mm2, Rmax 47.0 pg/mm2, ka 102680.383 M-1s-1, kd 0.29 1/s): 5.55
- pKD (PRVABC59, Concentration 10.0 uM, Immobilization level 13000.0 pg/mm2, Rmax 85.0 pg/mm2, ka 77805.794 M-1s-1, kd 0.391 1/s): 5.3

SMILES: N[C@H]1CCc2ccc(NC(=O)c3cc(Cl)cc4[nH]ncc34)cc21
- pKD (PRVABC59, Concentration 10.0 uM, Immobilization level 3900.0 pg/mm2, Rmax 29.0 pg/mm2, ka 348858.596 M-1s-1, kd 0.945 1/s): 5.57
- pKD (PRVABC59, Concentration 10.0 uM, Immobilization level 4900.0 pg/mm2, Rmax 45.0 pg/mm2, ka 214378.611 M-1s-1, kd 0.858 1/s): 5.4
- pKD (PRVABC59, Concentration 10.0 uM, Immobilization level 5500.0 pg/mm2, Rmax 42.0 pg/mm2, ka 277409.149 M-1s-1, kd 0.816 1/s): 5.53
- pKD (PRVABC59, Concentration 10.0 uM, Immobilization level 10000.0 pg/mm2, Rmax 43.0 pg/mm2, ka 267738.182 M-1s-1, kd 1.043 1/s): 5.41
- pKD (PRVABC59, Concentration 10.0 uM, Immobilization level 12000.0 pg/mm2, Rmax 61.0 pg/mm2, ka 230496.11 M-1s-1, kd 0.784 1/s): 5.47
- pKD (PRVABC59, Concentration 10.0 uM, Immobilization level 13000.0 pg/mm2, Rmax 48.0 pg/mm2, ka 351322.313 M-1s-1, kd 0.852 1/s): 5.62
